Rows were chosen to be rich in hits. Some 3.5% of all compounds tested hit in one or more screens of this group.
FBW7 act – FBW7 E3 ligase activators, primary screen, biochemical, AlphaScreen, human; AlphaScreen FBW7–phospho-cyclin E peptide binding, activator screen; normalized activity (activation), % at 26.1 µM; 650,000 compounds, 0.13% hits; AID 1259310, 2017; in the data active = normalized activity above about 1.9%;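 also: purified mutant Fbw7 with reduced substrate affinity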
GPR151 ag – activators of human GPR151, primary screen, cell-based, PathHunter beta-arrestin, luminescence; 650,000 compounds, 1% hits; activation, % at 11.2 µM; PathHunter beta-arrestin GPR151 cells; in the data active = activation above about 4.9%
MITF primary – MITF inhibitors, primary screen, biochemical, AlphaScreen, human | Microphthalmia-associated transcription factor (Homo sapiens), O75030 | AlphaScreen MITF homodimerization, bead proximity signal | inhibition, % at 2.6 µM | 650,000 compounds, 0.91% hits | AID 1259374, 2018; in the data active = inhibition above about 50%
TEAD-YAP inh – TEAD-YAP interaction inhibition, primary screen, TEAD-YAP interaction inhibitor project, luminescence, HEK-TIYL cells; TEAD-Gal4/YAP UAS-luciferase luminescence; inhibition, % at 9.12 µM; 640,000 compounds, 1.4% hits; in the data active = inhibition above about 32%
GPR151 conf act – GPR151 activators, triplicate retest, confirmation, cell-based, PathHunter beta-arrestin, luminescence; shares compounds with GPR151 ag; GPR151 PathHunter beta-arrestin cells, 90 min; % of EA-reagent control over plate median; activation, % at 11.2 µM; 6,700 tested, under 10 active;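 active = mean percent activation across replicates above the confirmation screen cutoff of 4.91%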
GPR119 counter – GPR119 activators in beta-arrestin cells, counter-screen for GPR151 activator project, cell-based, PathHunter beta-arrestin, luminescence, triplicate | activation, % at 11.2 µM | 6,700 compounds, 0.3% hits | shares compounds with GPR151 ag | 90 min; 0 = compound-well median, 100 = enzyme-acceptor control | AID 1508611, 2020;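 active = mean percent activation in the counterscreen above 29.09%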;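 also: counterscreen on off-target GPR119 to flag nonselective hits from the GPR151 activator screen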
Target sequence (Q8TDV5 whole entry, looked up): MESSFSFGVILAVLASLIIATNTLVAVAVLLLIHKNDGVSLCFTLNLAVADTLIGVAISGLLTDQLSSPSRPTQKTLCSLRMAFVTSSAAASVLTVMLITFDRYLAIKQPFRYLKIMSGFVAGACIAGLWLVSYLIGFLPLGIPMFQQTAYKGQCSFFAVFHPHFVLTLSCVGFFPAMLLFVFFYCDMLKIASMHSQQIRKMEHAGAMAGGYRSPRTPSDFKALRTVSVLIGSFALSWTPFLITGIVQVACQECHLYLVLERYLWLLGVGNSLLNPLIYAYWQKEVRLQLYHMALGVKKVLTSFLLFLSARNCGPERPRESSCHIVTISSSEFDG
A number is an active result; – = inactive; · = no result given; ! = a repeat was not active.

SMILES	FBW7 act	GPR151 ag	MITF primary	TEAD-YAP inh	GPR151 conf act	GPR119 counter
COc1ccc(N2C3=C(C(=O)CC(C)(C)C3)C(c3ccccc3)C3=C2c2ccccc2C3=O)cc1 (stereo not given)	–	5.6	–	–	–	–
Cc1c(Cl)cccc1N1CC(c2nc3ccccc3[nH]2)CC1=O (stereo not given)	–	5.6	–	–	–	–
Cc1ccc(/C=N/n2c(C)n[nH]c2=S)o1	–	6.4	–	–	–	–
COc1ccc(S(=O)(=O)NCCCN2CCOC(c3ccccc3)C2)cc1F (stereo not given)	–	–	–	–	·	·
CCc1ccccc1NC(=O)COc1ccc(C#N)cc1	–	7.5	–	–	–	–
NC(=O)COc1ccc(NC(=O)c2cncc(Br)c2)cc1	–	6.1	–	–	–	–
O=C(CN1C(=O)c2ccccc2C1=O)Nc1ccccc1N1CCOCC1	–	–	–	–	·	·
CCCNCCC1CCC(=O)N1CCc1cccc(OC)c1 (stereo not given)	–	6.7	–	–	–	–
CCOC(=O)c1c(NC(=O)c2cc(-c3cc(C)ccc3C)nc3ccccc23)sc2c1CCCC2	–	–	–	–	·	·
O=C1ON=C(c2ccccc2)/C1=C/C=C/c1ccco1	–	–	–	–	·	·
CC1CCN(C(=O)Cn2cc3c(n2)CCC(C)C3)CC1 (stereo not given)	–	–	–	–	·	·
COc1ccc(NC(=O)CCNc2c(N3CCCC3)c(=O)c2=O)cc1	–	6.1	–	–	–	–
CC(=O)c1cc2c(cc1NC(=O)c1cccc(Br)c1)OCCO2	–	5.6	–	–	–	–
CC(C)(C)c1ccc(C(=O)Nc2ccccc2-c2nnn(CC(N)=O)n2)cc1	–	–	–	–	·	·
CCOC(CNc1nc(OC)cc(OC)n1)(OCC)c1ccccn1	–	5.0	–	–	–	–
CCn1c(C)nc2cc(C(=O)NNC(=O)NC3CCCCC3)ccc21	–	–	–	–	·	·
CC(=O)c1nc2ccccc2n1S(=O)(=O)c1ccc(Cl)cc1	–	5.2	–	–	–	–
COc1ccc(CCc2nnc(CCC(=O)N3CCCCO3)o2)cc1	–	–	–	–	·	·
Cc1cc(N2CCN(c3ncccn3)CC2)nc2ccc(NC(=O)Cc3cccs3)cc12	–	5.1	–	–	–	–
COc1ccc([N+](=O)[O-])cc1-n1c(C)cc(C=C2C(=O)NC(=S)NC2=O)c1C	–	–	–	–	·	·
COc1ccc(-n2nc3c(c2NC(=O)c2c(F)cccc2F)CS(=O)(=O)C3)cc1	–	7.1	–	–	–	–
CCCCN(CC)S(=O)(=O)c1ccc(C(=O)Nc2ccc3c4c(cccc24)C(=O)N3CC)cc1	–	9.7	–	–	–	–
COC(=O)c1cn(C(=O)c2ccc(Cl)c([N+](=O)[O-])c2)nc1N	–	–	–	–	·	·
Cc1[nH]nc2nc3c(c(-c4cc(C)n(C5CC5)c4C)c12)C(=O)CC(C)(C)C3	–	–	–	–	·	·
CC(Cc1nnc(-c2ccccc2)n1N)C(=O)O (stereo not given)	–	9.8	–	–	–	–
SMILES	FBW7 act	GPR151 ag	MITF primary	TEAD-YAP inh	GPR151 conf act	GPR119 counter
CCN(CC)C(=O)C1CCCN(c2nc(NCCOc3ccccc3)c3ncn(-c4ccsc4)c3n2)C1 (stereo not given)	–	–	–	–	·	·
CCOC(=O)COc1cc(C)cc2oc(=O)cc(-c3ccccc3)c12	–	5.2	–	–	–	–
CCOC(=O)C1=C(C)N=c2s/c(=C\c3ccc(C(C)C)cc3)c(=O)n2C1c1ccc(OC)cc1 (stereo not given)	–	7.0	–	–	–	–
COc1cccc(C2c3c(oc4ccccc4c3=O)C(=O)N2CCO)c1 (stereo not given)	–	8.0	–	–	–	–
COc1cccc(CC(=O)N2CCc3nnc(CNC(=O)CCc4cccnc4)n3CC2)c1	–	5.7	–	–	–	–
COc1cc(CN2CCc3nnc(CCc4ccccc4)n3CC2)cc(OC)c1O	–	–	–	–	·	·
O=C(c1cc(S(=O)(=O)N2CCOCC2)c(Cl)cc1Cl)N1CCOCC1	–	–	–	–	·	·
COc1ccc(-n2c(C)nc3cc(C(=O)NCCc4ccc(OC)c(OC)c4)ccc32)cc1	–	–	–	–	·	·
C=CCOC(=O)COc1ccc2c(CCC)cc(=O)oc2c1	–	5.8	–	–	–	–
CC(NC(=O)/C=C/c1ccco1)c1ccccc1 (stereo not given)	–	5.1	–	–	–	–
COCCN(C)C(=O)C1CC(=O)c2sc(NC(=O)C3CCC3)nc2C1 (stereo not given)	–	–	–	–	·	·
CC(C)(C)C1=NN(CCC(=O)O)C(=O)c2cc3ccccc3n2C1	–	7.7	–	–	–	–
COCc1ccc(CN2CCCC(CNS(=O)(=O)c3cccc4cccnc34)C2)o1 (stereo not given)	–	–	–	–	·	·
CC(=O)c1cccc(NC(=O)/C(=C/c2cccc([N+](=O)[O-])c2)NC(=O)c2ccccc2Br)c1	–	–	–	–	·	·
O=C(COc1ccc(Cl)cc1)NCC(c1ccco1)N1CCOCC1 (stereo not given)	–	6.2	–	–	–	–
CC(C)CC(=O)Nc1nn2c(-c3cccs3)nnc2s1	–	5.5	–	–	–	–
CCc1ccc(CN2CCC(C(=O)NC(C)C)CC2)cc1	–	–	–	–	·	·
O=C1CCCN1CCn1cnc2c(NCCO)nc(Nc3ccc(N4CCOCC4)cc3)nc21	–	5.6	–	–	–	–
Cc1ccc(-c2cc(C(=O)Nc3cccnc3)c3cc(Br)ccc3n2)o1	–	6.5	–	–	–	–
COc1cccc(C(=O)N[C@H]2C[C@H]3C(=O)N[C@H](CO)C(=O)N3C2)c1	–	–	–	–	·	·
COc1ccc(/C=N/Nc2nc(-c3ccc(F)cc3)cs2)cc1	–	–	–	–	·	·
Cc1ccn(CCC(=O)NCC2Cc3cc(-c4cnccn4)cc(Cl)c3O2)n1 (stereo not given)	–	11.7	–	–	–	–
CCN(CC)C(=O)C(=O)Nc1ccccc1Br	–	–	–	–	·	·
O=C1CCCN1CCn1cnc2c(NCc3cccc(C(F)(F)F)c3)nc(Nc3ccc(N4CCOCC4)cc3)nc21	–	5.6	–	–	–	–
O=C(NC1CC1)c1ccc(-c2nc(Nc3ccc(Oc4ccccc4)cc3)c3ncn(-c4ccsc4)c3n2)cc1	–	–	–	–	·	·
O=C(O)c1ccc(-n2cnnn2)cc1Cl	–	–	–	–	·	·
CCCn1c2c(c(=O)n(C)c1=O)C(c1ccc(F)cc1)C1=C(COC1=O)N2 (stereo not given)	–	–	–	–	·	·
Cc1cc(C)n2nc(C(=O)N/N=C/c3cc(Cl)cc([N+](=O)[O-])c3O)nc2n1	–	–	–	–	·	·
